A selection: hits, their analogues and other compounds. The true share with any hit is near 12%.
Sm TGR block – inhibitors of Schistosoma mansoni thioredoxin glutathione reductase; Potency, µM (series often up to 114 µM), inactives show at the highest dose activity change, negative = inhibition, actives largely listed as inhibitors; AID 485364; Q962Y6; purified TGR, DTNB reduction, TNB absorbance 405 nm; 360,000 compounds, 3% hits; active = well fitted inhibition curve with a large enough effect; inconclusive = small, poorly fitted or top-dose-only effect; inactive = no such curve, though single readings can be large or run the other way; also: potency is read from the fitted curve at half-maximal effect; % is scaled to controls: 0 for no effect and ±100 for the full control effect; nearly all actives have a fitted effect of over 60% in size
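TGR 20 nM + NADPH 100 uM (dispensed conc.), cpd preinc 15 min RT; start with NADPH (500 uM addition) then DTNB (15 mM addition). Kinetic TNB absorbance, 405 nm filter. Four-parameter Hill fit across titration.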
Cycloheximide cs – counter-screen for Shiga toxin inhibitors: cycloheximide protein synthesis inhibition. AID 2314. max response, %. cell reporter, cycloheximide protein synthesis inhibition counterscreen. 300,000 compounds, 12% hits; in the data active = max response mostly above about 13%, no sharp cut-off; inactive = mostly below about 14%; also: read at 38.3 µM for the half of the compounds with a filed dose; 0% is about no effect
FMDV inh – blocks foot and mouth disease virus; FMDV antiviral cell-based qHTS; Potency, µM (highest dose often 57.9 µM), for the others: at the top dose activity change, negative = inhibition, most hits filed as inhibitors; 410,000 compounds, 1.2% hits; calls by dose curve; tested in HEK293T cells; also: read-out not given here; potency is read from the fitted curve at half-maximal effect; % is scaled to controls: 0 for no effect and ±100 for the full control effect; nearly all actives have a fitted effect of over 45% in size
Shiga inhibitor – Shiga toxin inhibition. Vero cells, Shiga toxin protein synthesis inhibition reporter. inhibition, % at 38.7 µM. 290,000 compounds, 9.2% hits; in the data active = inhibition mostly above about 28%, no sharp cut-off; inactive = mostly below about 43%; also: 0% is about no effect
* marks the source's active call; other numbers are inactive results.

How did CCN(CC)S(=O)(=O)c1ccc(NN=C(C#N)C#N)cc1 do in these assays?
Sm TGR block: 7.9µM*; Cycloheximide cs: 3; FMDV inh: 10µM*; Shiga inhibitor: 13

How did Cc1nn(-c2ccccc2)c(Cl)c1/C=N/NC(=O)OC(C)(C)C do in these assays?
Sm TGR block: -10%; Cycloheximide cs: 38*; FMDV inh: -20%; Shiga inhibitor: 71*

How did COc1ccc(NC(=O)CCS(=O)(=O)c2cc3c4c(c2)CCN4C(=O)CC3)cc1OC do in these assays?
Sm TGR block: -1%; FMDV inh: 4%

How did COc1cccc(Nc2ncc3nc(CCc4ccccc4)c(=O)n(C4CC4)c3n2)c1 do in these assays?
FMDV inh: 18%

Results for Cc1nc2ccc(N=NC3=C(O)CCCC3=O)cc2s1 ?
Sm TGR block: -33%; Cycloheximide cs: 50*; FMDV inh: 32%; Shiga inhibitor: 72*

What do the screens show for `O=C(CSc1nnc(C2CCCCC2)n1-c1ccccc1)NCc1ccco1`?
Sm TGR block: 45µM*; Cycloheximide cs: 9; Shiga inhibitor: -10

Results for C/C(CC(=O)Nc1cc(C)ccn1)=N\NC(=O)c1cccc(F)c1 ?
Sm TGR block: 99%; Cycloheximide cs: 31*; FMDV inh: 29%; Shiga inhibitor: 110*

Results for Cc1cccc(Cc2nnc(CCC(=O)N(C)C3CCOC3)o2)c1 (centres undefined) ?
Sm TGR block: 1%; Cycloheximide cs: 27*; FMDV inh: 17%; Shiga inhibitor: 71*

Results for COc1ccc(-c2nc(SCC(=O)NC3CCCC3)c(-c3ccccc3)[nH]2)cc1OC ?
Sm TGR block: 0%; FMDV inh: -4%

How did O=c1c2c3c(sc2n2cnnc2n1-c1ccccc1)N(Cc1ccccc1)CCC3 do in these assays?
Sm TGR block: 25µM*; Cycloheximide cs: -2; FMDV inh: -10%; Shiga inhibitor: -7

What do the screens show for `CN(CCO)c1cc(N2CCC3(CC2)OCCO3)c2nonc2c1[N+](=O)[O-]`?
Sm TGR block: 28µM*; Cycloheximide cs: -2; FMDV inh: -13%; Shiga inhibitor: -9

Results for CCOc1cccc(CC(=O)N2CCc3c([nH]c4ccccc34)C2c2ccccc2)c1OCC (centres undefined) ?
Sm TGR block: 3%; FMDV inh: -14%

Results for Cc1ccc(-c2nc3ccccc3c(=O)n2CCCN2CCOCC2)cc1 ?
Sm TGR block: -7%; Cycloheximide cs: 15; FMDV inh: 20%; Shiga inhibitor: 54*

Results for C#CCNC(=O)C1=C[C@H](C(C)(C)C)C[C@H](OCc2ccc(CO)cc2)O1 ?
Sm TGR block: inconclusive; Cycloheximide cs: 8; FMDV inh: 8%; Shiga inhibitor: 24

What do the screens show for `O=C(NCc1ccccc1F)c1ccc2c(c1)OCCO2`?
Sm TGR block: -2%; Cycloheximide cs: 23*; FMDV inh: 43%

Results for CC(=O)Nc1ccc(NC(=O)CSCc2ccccc2Cl)cc1 ?
FMDV inh: 42%

Results for O=CN1CCCN(C(=O)CC2C(=O)NCCN2Cc2cccc(Oc3ccccc3)c2)CC1 (centres undefined) ?
Sm TGR block: 13µM*; Cycloheximide cs: -2; FMDV inh: -4%; Shiga inhibitor: -8

What do the screens show for `COc1ccc(-c2cc(CS(=O)(=O)c3ccccc3)on2)cc1`?
Sm TGR block: 26%; Cycloheximide cs: 41*; FMDV inh: 16%; Shiga inhibitor: 68*

Results for COc1cc(-c2ccc(Cl)cn2)cc2c1OCCN(S(=O)(=O)C[C@]13CC[C@H](CC1=O)C3(C)C)C2 ?
FMDV inh: -3%

Results for Cn1cc(S(=O)(=O)c2ccccc2)c(=O)c2cc(F)c(N3CCCCCC3)cc21 ?
Sm TGR block: -3%; FMDV inh: -24%

Results for Cc1nc2nc(N)nn2c(C)c1C/C=C/c1ccccc1 ?
Sm TGR block: 16µM*; Cycloheximide cs: 0; FMDV inh: -6%; Shiga inhibitor: -7

Results for CCN(CC)c1ccc(C=N/C(C#N)=C(\N)C#N)cc1 ?
Sm TGR block: -28%; Cycloheximide cs: 28*; FMDV inh: 42%; Shiga inhibitor: 54*

Results for Cc1ccc(C(=O)Nc2cc3c(cc2Cl)OCCCO3)cc1 ?
Sm TGR block: 1%; Cycloheximide cs: 50*; FMDV inh: 63%; Shiga inhibitor: 65*

How did COc1cc(CNCCSc2nnnn2C)ccc1OCc1ccccc1C do in these assays?
Sm TGR block: 8%; FMDV inh: 12%

Results for CCCS(=O)(=O)c1nc(S(=O)(=O)c2ccc(C)cc2)c(N2CCC(O)CC2)s1 ?
Sm TGR block: -6%; Cycloheximide cs: -2; FMDV inh: 17%; Shiga inhibitor: 14

How did Cc1ccsc1/C=N/NC(=O)c1sccc1C do in these assays?
Sm TGR block: 1%; Cycloheximide cs: 53*; FMDV inh: 23%; Shiga inhibitor: 95*

How did CCCCN(C(=O)Cn1ncc(Cl)c(Cl)c1=O)c1c(N)n(CC(C)C)c(=O)[nH]c1=O do in these assays?
Sm TGR block: 4.5µM*; Cycloheximide cs: -2; FMDV inh: -20%; Shiga inhibitor: -3

What do the screens show for `CC(=O)O[C@H]1[C@H]2O[C@]23[C@@H]2CC[C@@H]4C[C@@H](O)CC[C@]4(C)[C@H]2CC[C@]3(C)[C@H]1c1ccc(=O)oc1`?
Cycloheximide cs: -12; Shiga inhibitor: -15

How did O=C(c1ccco1)N1CCN=C1SCc1c(F)cccc1Cl do in these assays?
Sm TGR block: 0%; Cycloheximide cs: 2; FMDV inh: -28%; Shiga inhibitor: 26

What do the screens show for `O=C(/C=C/Nc1ccc(S(=O)(=O)Nc2cnc3ccccc3n2)cc1)c1ccccc1`?
Sm TGR block: -1%; Cycloheximide cs: 28*; FMDV inh: 96%; Shiga inhibitor: 61

What do the screens show for `Nc1ccc2nc(SCc3cccc(F)c3)sc2c1`?
Sm TGR block: 7%; Cycloheximide cs: 42*; FMDV inh: 3%; Shiga inhibitor: 152*

How did Cc1ccc2nc(-c3ccc(NC(=O)CN4C(=O)c5ccccc5C4=O)cc3)sc2c1 do in these assays?
Sm TGR block: 5%; Cycloheximide cs: 75*; FMDV inh: 29%; Shiga inhibitor: 108*

How did O=C(O)c1cc2nc(-c3cccs3)cc(C(F)(F)F)n2n1 do in these assays?
Sm TGR block: inconclusive; Cycloheximide cs: -2; FMDV inh: 4%; Shiga inhibitor: 9

How did COC(=O)Nc1nnc(-c2ccccc2OC)s1 do in these assays?
Sm TGR block: 2%; Cycloheximide cs: 38*; FMDV inh: 27%; Shiga inhibitor: 74*

How did Cc1cc(NC(=O)c2ccco2)ncc1NC(=O)CCc1ccccc1 do in these assays?
Sm TGR block: 28%; Cycloheximide cs: 28*; FMDV inh: 16%; Shiga inhibitor: 33

How did O=C(Nc1ccccc1)c1cc2ccccc2s1 do in these assays?
FMDV inh: 9%

What do the screens show for `O=C(c1ccc(N2CCC(NCCCn3ncc4ccccc43)CC2)cc1)N1CCOCC1`?
FMDV inh: -15%

What do the screens show for `O=C(Nc1ccc(Cl)cc1)N(Cc1cccs1)Cc1cccs1`?
Sm TGR block: 1%; Cycloheximide cs: 14*; FMDV inh: -17%; Shiga inhibitor: 45*

What do the screens show for `Cc1nc2sccn2c(=O)c1Cl`?
Sm TGR block: inconclusive; Cycloheximide cs: -2; Shiga inhibitor: -6

Results for Cc1ccc(C(=O)NNC(=O)Cn2nnc3ccccc32)cc1 ?
Sm TGR block: 10%; Cycloheximide cs: 17*; FMDV inh: 27%; Shiga inhibitor: 41*

Results for CCc1ccc(NC(=O)CCn2c(-c3ccc(OC)cc3)cc(C(C)=O)c2C)cc1 ?
Sm TGR block: 6%; FMDV inh: -24%
